“And” between values parts separate entries of the source, which are not always exact repeats. Equal values may be shown once. Results filed as inconclusive are left out. Some compounds were tested as several samples or in several runs, with calls that do not always agree. The source made the active and inactive calls. How the source made its calls, unless noted: active means hit-call score of the fitted dose curve at least 0.9, where 1 is the maximum; inactive means score below 0.9.
Experiments:
[1] = CCTE_Mundy_HCI_Cortical_Synap_Neur_Matur_BPCount: CCTE's Synaptogenesis and Neurite Maturation Assay in rat cortical cells for Branch Point Count, Mundy Lab (AID 2284211)
Procedure, shortened: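 In this multiplexed morphology assay, cortical cells from rat receive chemicals at DIV 7 and are fixed at DIV 12, then immunostained and imaged; branch points are counted, with DMSO as baseline.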

[2] = CCTE_Mundy_HCI_Cortical_NOG_NeuriteCount: CCTE's Neurite Outgrowth Assay in rat cortical cells for Neurite Count, Mundy Lab (AID 2284212);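 further: cells fixed about two days after chemical exposure began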
Procedure, shortened: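 Rat cortical primary cells; compound added 2 h post-plating, 1/10 dilution of working solution. Anti-betaIII-tubulin/AF488 ICC; ArrayScan neurite count vs DMSO.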

[3] = CCTE_Mundy_HCI_Cortical_NOG_NeuriteLength: CCTE's Neurite Outgrowth Assay in rat cortical cells for Neurite Length, Mundy Lab (AID 2284213);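 on AC50: neurites imaged about 48 to 50 h after chemical exposure began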
Procedure, shortened: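 First, rat primary cortical cells were plated and, 2 h later, given test chemical as a 1/10 dilution. Finally, βIII-tubulin immunostaining enabled automated imaging of neurite length.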

[4] = CCTE_Mundy_HCI_Cortical_Synap_Neur_Matur_NeuriteLength: CCTE's Synaptogenesis and Neurite Maturation Assay in rat cortical cells for Neurite Length, Mundy Lab (AID 2284214)
Procedure, shortened: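 Read-out: high-content imaging of MAP2-labelled neurites, with synaptophysin and Hoechst co-stain, in rat cortical cultures fixed at DIV 12. Activity fitted in positive direction relative to DMSO baseline.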

[5] = CCTE_Mundy_HCI_Cortical_Synap_Neur_Matur_SynapseCount: CCTE's Synaptogenesis and Neurite Maturation Assay in rat cortical cells for Synapse Count, Mundy Lab (AID 2284218)
Procedure, shortened: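 Read-out: synapse number per neuron, automated high-content imaging of fixed cells immunostained for MAP2 and synaptophysin plus Hoechst nuclei. Rat primary cortical cultures, AraC at DIV 5, chemical dosing DIV 7–12. Positive-direction fit relative to DMSO.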

[6] = CCTE_Mundy_HCI_hN2_NOG_NeuriteLength: CCTE's Neurite Outgrowth Assay in human hN2 cells for Neurite Length, Mundy Lab (AID 2284220; active means hit-call score of the fitted dose curve at least 0.9, where 1 is the maximum)
Procedure, shortened: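 Plate hNP1-derived neurons, then add chemical 2 h later as a 1/10 dilution. Stain with anti-βIII-tubulin then Alexa Fluor-488 secondary, and image automatically to measure neurite length.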

[7] = CCTE_Mundy_HCI_hN2_NOG_NeuronCount: CCTE's Neurite Outgrowth Assay in human hN2 cells for Neuron Count, Mundy Lab (AID 2284221; active means hit-call score of the fitted dose curve at least 0.9, where 1 is the maximum)
Procedure, shortened: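 Read-out is the number of betaIII-tubulin-positive neurons imaged by automated high-content analysis, with DMSO as negative control.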

[8] = CCTE_Mundy_HCI_Cortical_Synap_Neur_Matur_NeuriteCount: CCTE's Synaptogenesis and Neurite Maturation Assay in rat cortical cells for Neurite Count, Mundy Lab (AID 2284222)
Procedure, shortened: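 Chemical exposure runs DIV 7–12 in rat cortical cultures, glia suppressed by AraC at DIV 5; measurement is at DIV 12. Imaging-derived neurite counts are fitted against DMSO baseline.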

[9] = CCTE_Mundy_HCI_Cortical_Synap_Neur_Matur_CellBodySpotCount: CCTE's Synaptogenesis and Neurite Maturation Assay in rat cortical cells for Cell Body Spot Count, Mundy Lab (AID 2284223)
Procedure, shortened: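 High-content imaging counts synaptophysin puncta on neuronal cell bodies per neuron after MAP2/synaptophysin immunostaining. Rat primary cortical cells, glia arrested with AraC at DIV 5, were exposed DIV 7–12; signal decrease measured against DMSO.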

[10] = TAMU_PeakParms_SingleDonor1434_Chronotropy: Texas A&M University (TAMU) 1.5-hr Human Induced Pluripotent Stem Cell (iPSC)-derived Cardiomyocytes Calcium (Ca+2) Flux Assay for Cardiotoxicity: Chronotropy (changes in peak frequency) (AID 2284217); settings: actives raise or lower the signal
Procedure, shortened: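 Beat frequency of single-donor iPSC cardiomyocytes was recorded through a calcium-sensitive dye 1.5 hours after exposure to four concentrations up to 100 uM. An EC05 point of departure was derived.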

Measured: AC50

COP(=O)(OC)OC=C(Cl)Cl
inactive: [1] | [2] | [3] | [4] | [5] | [6] | [8] | [9]
active: [1] 49 µM | [2] 77.3 µM | [3] 57.5 µM | [5] 9.71 µM | [7] 0.355 µM

O=S1OCC2C(CO1)C1(Cl)C(Cl)=C(Cl)C2(Cl)C1(Cl)Cl (configuration not stated)
active: [1] 15 µM | [2] 22.1 µM | [3] 23.8 µM | [10] 4.73 µM | [5] 19.6 µM | [9] 23.4 µM
inactive: [8]

O=[N+]([O-])/N=C1\NCCN1Cc1ccc(Cl)nc1
inactive: [1] | [2] | [3] | [4] | [5] | [8] | [9]

ClC1C(Cl)C(Cl)C(Cl)C(Cl)C1Cl (configuration not stated)
active: [10] 11.5 µM

CC1(c2ccc(Oc3ccccc3)cc2)OC(=O)N(Nc2ccccc2)C1=O (configuration not stated)
active: [1] 20.2 µM | [2] 55.8 µM | [3] 61.3 µM | [4] 44.1 µM | [5] 40 µM | [8] 59 µM | [9] 79.9 µM

CCC(C)(C)C(=O)OC1=C(c2ccc(Cl)cc2Cl)C(=O)OC12CCCCC2
inactive: [1] | [2] | [3] | [4] | [5] | [8] | [9]

O=C(O)COc1ccc(Cl)cc1Cl
inactive: [2] | [3] | [4] | [5] | [8]

CNC(=O)CSP(=S)(OC)OC
active: [1] 50 µM | [4] 50 µM | [5] 50 µM | [8] 50 µM
inactive: [1] | [2] | [3] | [4] | [5] | [8] | [9]

O=S(=O)(O)C(F)(F)C(F)(F)C(F)(F)C(F)(F)C(F)(F)C(F)(F)C(F)(F)C(F)(F)F
inactive: [1] | [2] | [3] | [4] | [5] | [8] | [9]

COP(=S)(OC)Oc1ccc([N+](=O)[O-])cc1
inactive: [1] | [5] | [8] | [9]
active: [2] 23.4 µM | [3] 23.7 µM | [4] 15 µM

CC[C@H](C)[C@H]1O[C@]2(C=C[C@@H]1C)C[C@@H]1C[C@@H](C/C=C(\C)[C@@H](O[C@H]3C[C@H](OC)[C@@H](O[C@H]4C[C@H](OC)[C@@H](O)[C@H](C)O4)[C@H](C)O3)[C@@H](C)/C=C/C=C3\CO[C@@H]4[C@H](O)C(C)=C[C@@H](C(=O)O1)[C@]34O)O2 (tested in a mixture with another compound)
active: [1] 0.896 µM | [2] 8.88 µM | [3] 8.48 µM | [4] 1.08 µM | [5] 1.41 µM | [8] 1.59 µM | [9] 1.75 µM

O=C(O)C(F)(F)C(F)(F)C(F)(F)C(F)(F)C(F)(F)C(F)(F)C(F)(F)F
inactive: [1] | [2] | [3] | [4] | [5] | [8] | [9]

CC1(C)C(C=C(Cl)Cl)C1C(=O)OC(C#N)c1ccc(F)c(Oc2ccccc2)c1 (configuration not stated)
active: [1] 49.9 µM and 15 µM | [2] 77.2 µM | [3] 79.7 µM | [4] 33.1 µM and 2.98 µM | [5] 77.9 µM | [8] 73.6 µM | [9] 87.1 µM
inactive: [2] | [3] | [5] | [8] | [9]

CN1CSC(=S)N(C)C1
inactive: [10]

CCOCN(C(=O)CCl)c1c(C)cccc1CC
active: [10] 4.73 µM

CC(C)N(C(=O)COc1nnc(C(F)(F)F)s1)c1ccc(F)cc1
inactive: [1] | [2] | [3] | [4] | [5] | [8] | [9]
